Screening results: PubChem, The Scripps Research Institute Molecular Screening Center
Fam108B inh = Fam108B inhibition, counter-screen for RBBP9 inhibitors; recombinant Fam108B, FP-Rh probe fluorescence polarization; inhibition, % at 9.51 µM; hit rate 0.33% among 300,000; AID 1947;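 active means inhibition above the screen mean inhibition plus 3 SD, computed separately per campaign, cut at about 18% in these data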;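 further: inhibitors lower polarization as less probe binds the enzyme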
LYPLA2 counter = blocks human lysophospholipase 2, a PME1 counter-screen; O95372; AID 2177; inhibition, % at 5.9 µM; recombinant LYPLA2, FP-Rh probe fluorescence polarization; hit rate 0.38% among 320,000;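 active means inhibition above the screen-wide mean plus 3 SD, limit set per campaign, cut at about 26% in these data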;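 further: 0% = LYPLA2 with DMSO and 100% = wells lacking LYPLA2 enzyme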
LYPLA1 inh = LYPLA1 (human) inhibition in PME1 counter-screen. inhibition, % at 5.9 µM. recombinant LYPLA1, FP-Rh probe fluorescence polarization. O75608. hit rate 0.16% among 320,000. AID 2174;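 active means inhibition above the mean of all tested compounds plus 3 SD, set per campaign, cut at about 14% in these data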;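 further: inhibitors block serine hydrolase probe labeling of LYPLA1 so polarization falls; 0% = enzyme with DMSO and 100% = wells lacking LYPLA1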
PAD4 inh = PAD4 (human) enzyme inhibition; Q9UM07; recombinant PAD4, RCA probe fluorescence polarization; inhibition, % at 6.36 µM; hit rate 0.41% among 330,000; AID 485272;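 active means percent inhibition above a cutoff equal to the mean of all tested compounds plus 3 SD, cut at about 15% in these data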;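 further: 0% = PAD4 with RCA probe and DMSO and 100% = probe without PAD4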
Target sequence (Q9UM07 whole entry, looked up): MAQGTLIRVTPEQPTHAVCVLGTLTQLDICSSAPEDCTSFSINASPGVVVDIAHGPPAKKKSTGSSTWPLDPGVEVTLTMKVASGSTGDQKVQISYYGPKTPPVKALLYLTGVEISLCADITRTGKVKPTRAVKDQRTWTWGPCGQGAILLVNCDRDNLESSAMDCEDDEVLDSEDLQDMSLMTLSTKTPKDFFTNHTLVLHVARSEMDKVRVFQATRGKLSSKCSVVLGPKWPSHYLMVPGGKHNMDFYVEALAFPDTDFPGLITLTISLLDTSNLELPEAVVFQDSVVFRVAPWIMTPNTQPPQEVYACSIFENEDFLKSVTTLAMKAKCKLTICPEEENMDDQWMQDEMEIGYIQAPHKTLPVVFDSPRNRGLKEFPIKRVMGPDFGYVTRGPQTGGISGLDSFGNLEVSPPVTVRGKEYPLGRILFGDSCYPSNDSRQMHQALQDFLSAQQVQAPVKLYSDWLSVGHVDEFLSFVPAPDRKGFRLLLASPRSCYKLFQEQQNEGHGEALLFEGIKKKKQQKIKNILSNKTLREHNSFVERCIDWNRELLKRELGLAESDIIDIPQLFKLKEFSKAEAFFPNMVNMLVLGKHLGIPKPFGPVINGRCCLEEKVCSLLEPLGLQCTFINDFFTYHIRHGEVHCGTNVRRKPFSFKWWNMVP
GSTO1 counter = blocks human GSTO1 in RBBP9 counter-screen. AID 1974. hit rate 1.1% among 300,000. recombinant GSTO1, activity-based probe fluorescence polarization. P78417. inhibition, % at 5.96 µM;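 active means inhibition above the campaign mean inhibition plus 3 SD, cut at about 35% in these data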;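 further: 0% = GSTO1-1 with DMSO and 100% = wells lacking GSTO1-1 enzyme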
PME-1 primary = PME-1 (human) inhibition; Q9Y570; recombinant PME-1, FP-Rh probe fluorescence polarization; inhibition, % at 5.9 µM; hit rate 0.53% among 320,000; AID 2130;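 active means inhibition above the campaign mean of all compounds plus 3 SD, cut at about 26% in these data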;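 further: competitive labeling of PME-1 active site by serine hydrolase directed probe; 0% = PME-1 with DMSO and 100% = wells lacking PME-1 enzyme; inhibitors block probe labeling so polarization falls and inhibition rises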
LYPLA2 conf = LYPLA2 (human) inhibition, confirmation counter-screen; shares compounds with LYPLA2 counter; recombinant LYPLA2, FP-Rh probe fluorescence polarization; inhibition, % at 5.9 µM; hit rate 72% among 1,100; AID 2232;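 active means mean inhibition across replicates above the hit cutoff set in the primary screen, cut at about 26% in these data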;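 further: blocked labeling of the enzyme by serine hydrolase FP-Rh probe lowers polarization; 0% = enzyme with DMSO and 100% = wells lacking LYPLA2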
LYPLA2 gel ABPP = blocks human acyl-protein thioesterase 2 in gel ABPP; shares compounds with LYPLA2 counter; rhLYPLA2 in mouse brain proteome, gel ABPP FP-Rh; inhibition, % at 20 µM; hit rate 30% among 150; AID 652029;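 active means inhibition of LYPLA2 enzyme probe labeling above about 50%, limit read from the data; inactive means inhibition below that limit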;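 further: loss of FP-Rh probe labeling of the LYPLA2 gel band measured as band density; 0% = DMSO only control band and 100% = blank gel background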
* = called active by the depositor; . = no result given. This is a sample that favours compounds with a hit; in the whole collection about 1.8% have one here.

SMILES | Fam108B inh | LYPLA2 counter | LYPLA1 inh | PAD4 inh | GSTO1 counter | PME-1 primary | LYPLA2 conf | others
Cc1ccccc1-c1nnc(SCC(=O)N(C)C2CCS(=O)(=O)C2)n1C (stereo unspecified) | . | . | . | -4 | . | . | .
COc1ccc(CCNC(=O)c2ccc(NC(=O)CC3SC(N4CCCC4)=NC3=O)cc2)cc1 (stereo unspecified) | 5 | 52* | 0 | 3 | -2 | -4 | 58* | LYPLA2 gel ABPP=25
CCc1cc2c(COC(=O)c3cccc(NS(C)(=O)=O)c3)cc(=O)oc2cc1O | -5 | -13 | -7 | -3 | -9 | -5 | .
CCc1nnc(NS(=O)(=O)c2ccc(NC(=S)NC(=O)/C=C/c3ccc([N+](=O)[O-])cc3)cc2)s1 | -2 | 67* | 1 | -2 | -15 | -4 | 77* | LYPLA2 gel ABPP=37
O=[N+]([O-])c1ccccc1-c1ccc(/C=N/n2cnnc2)o1 | -6 | 1 | 1 | -4 | 12 | 4 | .
COc1ccc(-c2csc(NC(=O)c3cc(C)oc3C)n2)cc1OC | -6 | -4 | 1 | -7 | -1 | 7 | .
O=C(O)c1ccc(N=Cc2nc(-c3ccco3)oc2O)cc1 | 7 | 31* | 1 | -3 | 7 | 5 | 37*
Cc1ccc(OCC(=O)NCc2ccccc2)c([N+](=O)[O-])n1 | 1 | 54* | 3 | -1 | 6 | -1 | -5
O=[N+]([O-])c1ccc(N2CCN(c3ccc([N+](=O)[O-])cc3CO)CC2)c(CO)c1 | -2 | 27* | 4 | 3 | -5 | -1 | 30*
COc1ccc(CCNC(=O)CN(c2ccccc2OC)S(C)(=O)=O)cc1OC | -2 | 7 | 2 | -1 | -3 | -3 | .
CCC1(CC)NC(=O)N(CC(=O)Nc2ccc(C)cc2C)C1=O | . | . | . | 0 | . | . | .
Cc1cccc(C(=O)NCC(=O)N2CCN(c3ccccn3)CC2)c1 | . | . | . | 2 | . | . | .
CC1(C)Cc2c(sc3nnn(CC(=O)Nc4ccccc4)c(=O)c23)CO1 | -1 | 28* | -1 | 4 | 2 | 0 | 36*
Cc1cc(NC(=O)c2cc(C(C)C)on2)no1 | 8 | 4 | 4 | 0 | 16 | -5 | .
COc1cccc(NC(=O)CN2C(=O)CSc3ccc(S(=O)(=O)N4CCOCC4)cc32)c1 | -2 | 49* | 0 | -1 | 3 | 3 | 45*
O=C(O)CN1C(=O)c2ccc(Oc3ccc([N+](=O)[O-])cc3)cc2C1=O | -3 | 5 | -1 | -4 | 8 | 3 | .
COc1ccc(-c2noc3c2-c2nc(-c4ccc(C)cc4)sc2CC3)cc1 | -2 | 40* | 0 | 3 | -1 | 0 | -8
Cn1nccc1C(=O)N1CCCC(N2CCN(c3cccc(C(F)(F)F)c3)CC2)C1 (stereo unspecified) | 0 | 54* | 4 | 3 | 9 | 3 | 52* | LYPLA2 gel ABPP=37
Cc1ccc(OCCNC(=O)c2ccc(NC(=O)CC3SC(N4CCCC4)=NC3=O)cc2)cc1 (stereo unspecified) | 1 | 45* | 0 | 4 | 11 | -2 | 40*
CCOc1ccc(C(=O)NC(=S)Nc2ccc(N3CCCCC3)cc2)cc1[N+](=O)[O-] | 16 | 16 | -3 | -9 | 5 | 9 | .
COc1ccc2nc(C)cc(SCC(=O)N/N=C/c3ccc(O)cc3O)c2c1 | -2 | -10 | -5 | 13 | -1 | -4 | .
O=C(O)c1nn(CC(=O)N2CCN(c3ncc(C(F)(F)F)cc3Cl)CC2)c(=O)c2ccccc12 | -4 | 26* | 3 | -3 | 8 | -8 | 30*
COc1ccc(C(=O)N2CCc3cc(OC)c(OC)cc3C2)cc1OC | 2 | 5 | 0 | -4 | 4 | 0 | .
COc1ccc(CSc2nncn2N)cc1Br | 3 | -1 | -2 | -6 | 5 | -6 | .
CCN(CC)CCCNC(=O)c1sc2ncn(CC(=O)Nc3ccc(C)c(Cl)c3)c(=O)c2c1C | -4 | 38* | -3 | -1 | -4 | -6 | 40*
SMILES | Fam108B inh | LYPLA2 counter | LYPLA1 inh | PAD4 inh | GSTO1 counter | PME-1 primary | LYPLA2 conf | others
COc1c2c(cc3oc(CO[C@@H]4O[C@H](CO)[C@@H](O)[C@H](O)[C@H]4O)cc(=O)c13)O[C@H](C(C)(C)O)C2 | . | . | . | 1 | . | . | .
O=C(CC1C[C@H](C(=O)N2CCOCC2)[C@@]2(CCC3CCCC3)c3[nH]c4ccccc4c3CCN2C1=O)NCc1ccco1 (stereo partly specified) | . | . | . | 0 | . | . | .
O=[N+]([O-])c1ccc(C2CCCC/C2=N/OCc2ccc(F)cc2)c([N+](=O)[O-])c1 (stereo unspecified) | 2 | -1 | -1 | -6 | -5 | 1 | .
COc1ccccc1N(C)S(=O)(=O)c1ccc(C(=O)N2CCCC(C(F)(F)F)C2)cc1 (stereo unspecified) | 2 | 7 | 2 | 4 | 1 | 3 | .
CN(C)C(CNC(=O)c1ccc(C2SCCS2)cc1)c1ccccc1 (stereo unspecified) | 1 | -4 | 3 | -3 | 4 | 2 | .
COc1ccccc1NC(=O)Cn1cnc2sc(C(=O)NCc3ccco3)c(C)c2c1=O | -1 | 64* | 0 | 0 | -4 | -2 | 57* | LYPLA2 gel ABPP=49
COc1cccc(OCC(O)CN2CCOCC2)c1 (stereo unspecified) | -2 | -4 | -2 | -5 | 2 | 2 | .
COc1ccc(Oc2ccc(N/C=C3\CCCC3=O)cc2)cc1 | 1 | 39* | 7 | -1 | -6 | 10 | 37*
Cc1nn(-c2ccc(F)cc2)c2sc(C(=O)OC3CCOC3=O)cc12 (stereo unspecified) | 1 | 35* | 2 | 2 | 4 | -5 | 28*
CC/C(=N\NC(=O)c1cc(C2CC2)[nH]n1)c1ccccc1 | -1 | -9 | -5 | -2 | 6 | 3 | .
O=C1c2ccc(Oc3ccc([N+](=O)[O-])cc3)cc2C(=O)N1CCCO | 1 | 46* | 4 | -5 | -3 | -2 | 50*
O=C(c1cc2c(s1)CCCCC2)N1CCN(c2ncccn2)CC1 | 4 | 3 | 1 | 0 | 0 | 8 | .
CN(CC(=O)Nc1ccccc1Br)C(=O)c1sccc1-c1ccccc1 | . | -4 | 2 | -4 | . | -1 | .
COc1ccc(N2CCN(C(=O)c3ccc(NC(=O)C4=CSCCO4)cc3)CC2)cc1 | 1 | 35* | -4 | 6 | -4 | 5 | 38*
COc1ccccc1-c1nnc(SCC(=O)NC2CC2)n1C | . | 6 | 1 | -6 | . | 2 | .
O=C(O)c1ccccc1NCc1ccco1 | 2 | -3 | -3 | 4 | 1 | -3 | .
COc1ccc(CCn2c(C)cc(C(=O)COC(=O)c3cnccn3)c2C)cc1 | 3 | 43* | 2 | -7 | 25 | 5 | 41*
O=C(Nc1ccc(N2CCN(C(=O)c3ccco3)CC2)c(Cl)c1)c1c(F)c(F)c(F)c(F)c1F | -9 | 62* | 1 | -4 | 4 | -4 | 64* | LYPLA2 gel ABPP=50*
